In PubChem BioAssay (NCI):
About 79,000 compounds went through this panel and 15% of them were active in at least one assay; those are over-represented in the sample as a whole. Cut-off read from the data, not from the text of the source: active = growth inhibition above about 70%; inactive = the rest.

Columns and labels:
[1] = NCI Yeast Anticancer Drug Screen. Data for the rad50 strain (AID 155);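 note: 0% = growth of vehicle-only cultures of the same strain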; conditions: S. cerevisiae rad50 strain growth inhibition; at 50.0 µM; stronger effect = higher value
How it was run: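 Cells are treated with compound, grown, and their growth is then scored against vehicle-only cultures of the same repair-deficient yeast strain.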

[2] = NCI Yeast Anticancer Drug Screen. Data for the sgs1 mgt1 strain (AID 161);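 note: 0% = growth of cultures given vehicle only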; conditions: S. cerevisiae sgs1 mgt1 strain, at 50.0 µM, stronger effect = higher value
How it was run: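 Read-out: growth inhibition vs vehicle controls. Cells: mutant yeast strain deficient in DNA damage repair.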

[3] = NCI Yeast Anticancer Drug Screen. Data for the cln2 rad14 strain (AID 165);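 note: 0% = growth equal to vehicle treated cultures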; conditions: S. cerevisiae cln2 rad14 strain, at 50.0 µM, stronger effect = higher value
How it was run: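 cln2 rad14 yeast strain; compound exposure; growth inhibition read vs vehicle controls.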

[4] = NCI Yeast Anticancer Drug Screen. Data for the bub3 strain (AID 167); conditions: S. cerevisiae bub3 mutant strain, at 50.0 µM, stronger effect = higher value
How it was run: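 Part of a panel of yeast mutants defective in DNA damage repair or cell cycle regulation. Each strain is grown with compound, and inhibition is calculated relative to solvent-treated cultures.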

[5] = NCI Yeast Anticancer Drug Screen. Data for the mlh1 rad18 strain (AID 175); conditions: S. cerevisiae mlh1 rad18 strain growth inhibition; at 50.0 µM; stronger effect = higher value
How it was run: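 Yeast w/ defined DNA-repair lesions; compound exposure; growth vs vehicle controls → % inhibition.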

[6] = NCI Yeast Anticancer Drug Screen. Data for the mec2-1 strain (AID 157); conditions: S. cerevisiae mec2-1 strain, at 50.0 µM, stronger effect = higher value
How it was run: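 Yeast mec2-1 mutant treated with compound. Readout: growth inhibition vs vehicle controls.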

Measured: growth inhibition

Clc1ccc(/C=N/N2CCN(/N=C/c3ccc(Cl)cc3)CC2)cc1
inactive: [1] -3.1% | [2] -0.2% | [3] -5.35% | [4] 13.2% | [5] -15%

CC(=O)/C(=C\c1ccc(/C=C(\C(C)=O)C(=O)CCN(C)C)cc1)C(=O)CCN(C)C
inactive: [1] 38.6% | [2] 7.05% | [3] 5% | [4] 5.65% | [5] -19.6%

O=C(O)COc1ccccc1P(=O)(c1ccccc1)c1ccccc1
inactive: [1] 23.1% | [2] 9.7% | [3] 35.8% | [4] 22.4% | [5] 23%

CN=C1CC2CCCC1C2 (stereo not given)
inactive: [1] -15.7% | [2] -5.8% | [3] -6.1% | [4] -7.95% | [5] -15.4%

CC(=O)N=Cc1c(O)[nH]c2ccccc12
inactive: [1] 36.9% | [2] 0.5% | [3] 6.85% | [4] 8.3% | [5] 0.45%

OC(c1ccccc1)(C1CCNCC1)C1CC1 (stereo not given)
inactive: [1] 9.8% | [2] -4% | [3] -20.4% | [4] -16.6% | [5] -6.45%

CC(=O)CC(=O)NCCCN1CCCCC1
inactive: [1] -28.7% | [2] -30.4% | [3] -5.1% | [4] -34.4% | [5] -33.4%

NC(=O)c1ccccc1OCC(=O)O
inactive: [1] 6.65% | [2] 4.2% | [3] 15.8% | [4] -6.45% | [5] 19.1%

Cc1ccc(N=C2SC(=NN(C)C)SC2=Nc2ccc(C)cc2)cc1
inactive: [1] 18.9% | [2] 8.35% | [3] -20.3% | [4] -5.25% | [5] -11.6%

O=C(O)CCc1ccc2c(c1)OCO2
inactive: [1] -2.1% | [2] -5.85% | [3] -5.4% | [4] -34.1% | [5] -11.4%

CC[N+](CC)(CC)CCCC[P+](CC)(CC)CC
inactive: [1] 15.8% | [2] 8.8% | [3] 9.9% | [4] 10.2% | [5] 13.7%

NCCCCC(N)C(=O)O.[Cu+2] (stereo not given)
inactive: [1] -13.6% | [2] -4.9% | [3] -6% | [4] -11.8% | [5] -22.8%

CC1=C(C(=O)OC2CC3CCC2(C)C3(C)C)C2Nc3ccccc3N(C)C2O1 (stereo not given)
inactive: [6] -8.8% | [2] -3.65% | [3] -3.2% | [4] -8.4% | [5] 6.95%

CCOC(=O)c1c(C)c2c(n1Cc1ccccc1)CCCC2=O
inactive: [6] 11.4% | [2] 38.5% | [3] 12.7% | [4] 23.9% | [5] 19.4%

CC(=O)[CH-]C(=O)c1ccccc1.CC(=O)[CH-]C(=O)c1ccccc1.CC(C)CCCC(C)[C@H]1CCC2[C@@H]3CC=C4C[C@@H]([O-])CC[C@]4(C)C3CC[C@@]21C.CC[O-].[Ti+4] (stereo not given in full)
inactive: [6] 0.05% | [2] 10.2% | [3] -33.9% | [4] 23.2% | [5] 3.85%

NC(Cc1ccccc1)=NCC(=O)O
inactive: [6] -7.9% | [2] -29.4% | [3] -79.9% | [4] -19.7% | [5] -25.2%

NC(N)=NS(=O)(=O)c1ccc(NC(=O)c2cccc3c(N)c4ccccc4nc23)cc1
inactive: [6] 5.95% | [2] -0.2% | [3] 8.65% | [4] -9% | [5] -10.2%

N#C/C(=C\c1ccccn1)c1ccc(Cl)cc1
inactive: [6] 1.1% | [2] 11.5% | [3] -17.4% | [4] 17.3% | [5] 53.7%

NS(=O)(=O)c1ccc(NC2(C(=O)O)CCCC2)cc1
inactive: [6] -9.3% | [2] -0.9% | [3] -9.4% | [4] -38.5% | [5] -21.5%

C=C(CCCC(C)OC(=O)NC(C)c1cccc2ccccc12)[Si](C)(C)C (stereo not given)
inactive: [6] -20.1% | [2] -19.6% | [3] -6.6% | [4] 8.3% | [5] -26.4%

Nc1ccn[nH]1
inactive: [6] -0.05% | [2] 0.8% | [3] -2.25% | [4] 18.1% | [5] 1.35%

CN(C)CCCNCc1c[nH]c(=O)[nH]c1=O
inactive: [6] 6.55% | [2] -9.9% | [3] -7.4% | [4] -4.85% | [5] -25.9%

O=C(CSc1cc(Cl)c(Cl)cc1Cl)Nc1cccc(Cl)c1
inactive: [6] -6.9% | [2] 6.3% | [3] -12.6% | [4] -2.85% | [5] 3.5%
